# Data reported in article PMC7862700, “An all-to-all approach to the identification of sequence-specific readers for epigenetic DNA modifications on cytosine”.
# Key:
# Experiment in all cases: DAPPL (digital affinity profiling via proximity ligation, sequencing); 10 mM Tris-HCl pH 7.5, 50 mM NaCl, 1 mM DTT, 4% glycerol, room temperature, 30 min; GST-TFs on glutathione beads, 16-mer random dsDNA library, 0.1% formaldehyde crosslink after washing; high values mean tight binding
# HSF1 = HSF1 (Homo sapiens, UniProt Q00613 1-529); conditions: protein: recombinant; tags: N-terminal GST; chain copies: 3; dsDNA, one strand shown
# Sequence of HSF1 (Q00613 whole entry, the tested form may be a part): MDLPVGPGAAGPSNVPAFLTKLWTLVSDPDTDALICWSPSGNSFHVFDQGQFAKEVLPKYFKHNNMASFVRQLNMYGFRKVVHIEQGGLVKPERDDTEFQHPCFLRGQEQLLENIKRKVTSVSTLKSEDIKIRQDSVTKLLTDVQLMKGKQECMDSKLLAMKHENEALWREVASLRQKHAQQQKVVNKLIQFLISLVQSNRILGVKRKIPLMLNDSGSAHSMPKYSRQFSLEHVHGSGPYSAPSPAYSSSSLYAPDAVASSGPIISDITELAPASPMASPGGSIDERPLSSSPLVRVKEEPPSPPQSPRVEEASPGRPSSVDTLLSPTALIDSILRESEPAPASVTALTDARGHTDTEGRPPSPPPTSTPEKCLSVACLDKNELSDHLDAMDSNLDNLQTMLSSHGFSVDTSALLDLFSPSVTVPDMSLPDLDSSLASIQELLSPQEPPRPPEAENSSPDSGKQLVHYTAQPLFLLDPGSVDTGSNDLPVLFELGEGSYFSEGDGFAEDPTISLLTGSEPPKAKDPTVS
# In short: (§1)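 After expression in yeast as GST fusions, human transcription factors were bound to glutathione beads, DNA-barcoded and mixed with a tag-only sample. The pools were incubated with 200 nmole of a 16-mer random double-stranded DNA library in Tris/NaCl/DTT/glycerol buffer (30 min, room temperature), washed and crosslinked with 0.1% formaldehyde. Proximity ligation with BsaI/T4 ligase ran for 1 h at 37 °C, before PCR amplification and sequencing on an Illumina NextSeq500. Binding signal is a hexamer's read frequency for a factor divided by its frequency for the tag-only sample.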
# CRX = CRX (Homo sapiens, UniProt O43186 1-299); conditions: protein: recombinant; tags: N-terminal GST; dsDNA, one strand shown
# Sequence of CRX (O43186 whole entry): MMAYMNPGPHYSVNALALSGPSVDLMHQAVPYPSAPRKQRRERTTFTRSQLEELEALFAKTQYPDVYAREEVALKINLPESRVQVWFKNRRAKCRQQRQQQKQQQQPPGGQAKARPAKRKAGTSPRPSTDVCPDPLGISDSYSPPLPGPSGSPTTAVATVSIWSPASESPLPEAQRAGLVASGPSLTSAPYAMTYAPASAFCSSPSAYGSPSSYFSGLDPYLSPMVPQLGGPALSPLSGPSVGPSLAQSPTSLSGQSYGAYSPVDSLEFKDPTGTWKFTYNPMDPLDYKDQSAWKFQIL
# In short: as §1
# ELF3 = target: T1, ELF3 (Homo sapiens, UniProt P78545 1-371); conditions: protein: recombinant; tags: N-terminal GST; dsDNA, one strand shown
# T1 sequence: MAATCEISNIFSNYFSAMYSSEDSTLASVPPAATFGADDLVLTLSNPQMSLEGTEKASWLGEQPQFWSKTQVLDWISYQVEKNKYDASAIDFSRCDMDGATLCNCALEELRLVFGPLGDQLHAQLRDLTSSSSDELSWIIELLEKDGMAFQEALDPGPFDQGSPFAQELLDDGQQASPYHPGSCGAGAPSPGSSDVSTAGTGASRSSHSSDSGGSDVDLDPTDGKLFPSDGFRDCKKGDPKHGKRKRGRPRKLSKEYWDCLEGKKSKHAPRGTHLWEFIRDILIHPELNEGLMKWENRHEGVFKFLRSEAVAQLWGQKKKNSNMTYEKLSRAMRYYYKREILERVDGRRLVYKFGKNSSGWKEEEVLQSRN
# In short: as §1
# ETV3L = target: T2, ETV3L (Homo sapiens, UniProt Q6ZN32 1-361); conditions: protein: recombinant; tags: N-terminal GST; dsDNA, one strand shown
# T2 sequence: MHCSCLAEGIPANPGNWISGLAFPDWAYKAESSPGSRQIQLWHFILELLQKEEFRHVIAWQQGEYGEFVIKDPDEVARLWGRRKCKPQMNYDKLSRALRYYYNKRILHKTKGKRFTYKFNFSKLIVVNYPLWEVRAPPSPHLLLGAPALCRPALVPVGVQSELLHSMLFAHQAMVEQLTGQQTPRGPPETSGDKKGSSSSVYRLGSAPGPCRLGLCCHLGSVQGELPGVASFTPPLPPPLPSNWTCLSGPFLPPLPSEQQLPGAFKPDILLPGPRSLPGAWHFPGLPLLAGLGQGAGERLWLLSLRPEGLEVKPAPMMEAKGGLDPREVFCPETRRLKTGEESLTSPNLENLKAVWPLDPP
# In short: as §1
# SPDEF = target: T3, SPDEF (Homo sapiens, UniProt O95238 1-335); conditions: protein: recombinant; tags: N-terminal GST; dsDNA, one strand shown
# T3 sequence: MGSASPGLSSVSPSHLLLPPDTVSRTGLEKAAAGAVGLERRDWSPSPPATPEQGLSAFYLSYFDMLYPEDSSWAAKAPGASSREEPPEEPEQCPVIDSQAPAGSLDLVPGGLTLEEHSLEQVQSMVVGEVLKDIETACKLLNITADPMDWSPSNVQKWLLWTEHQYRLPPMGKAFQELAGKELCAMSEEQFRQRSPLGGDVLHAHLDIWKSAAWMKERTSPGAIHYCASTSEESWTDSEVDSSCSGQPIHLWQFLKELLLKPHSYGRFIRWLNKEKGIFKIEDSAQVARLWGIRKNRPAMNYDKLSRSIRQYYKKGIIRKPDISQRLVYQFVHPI
# In short: as §1
# SPIC = target: T4, SPIC (Homo sapiens, UniProt Q8N5J4 1-248); conditions: protein: recombinant; tags: N-terminal GST; dsDNA, one strand shown
# T4 sequence: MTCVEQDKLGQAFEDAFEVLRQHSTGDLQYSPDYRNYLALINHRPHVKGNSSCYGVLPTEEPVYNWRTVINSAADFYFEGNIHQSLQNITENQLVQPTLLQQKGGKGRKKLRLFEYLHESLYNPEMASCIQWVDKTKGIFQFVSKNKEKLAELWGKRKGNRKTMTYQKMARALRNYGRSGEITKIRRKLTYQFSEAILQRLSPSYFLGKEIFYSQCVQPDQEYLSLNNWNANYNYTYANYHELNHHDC
# In short: as §1
# ERF = target: T5, ERF (Homo sapiens, UniProt P50548 1-548); conditions: protein: recombinant; tags: N-terminal GST; dsDNA, one strand shown
# T5 sequence: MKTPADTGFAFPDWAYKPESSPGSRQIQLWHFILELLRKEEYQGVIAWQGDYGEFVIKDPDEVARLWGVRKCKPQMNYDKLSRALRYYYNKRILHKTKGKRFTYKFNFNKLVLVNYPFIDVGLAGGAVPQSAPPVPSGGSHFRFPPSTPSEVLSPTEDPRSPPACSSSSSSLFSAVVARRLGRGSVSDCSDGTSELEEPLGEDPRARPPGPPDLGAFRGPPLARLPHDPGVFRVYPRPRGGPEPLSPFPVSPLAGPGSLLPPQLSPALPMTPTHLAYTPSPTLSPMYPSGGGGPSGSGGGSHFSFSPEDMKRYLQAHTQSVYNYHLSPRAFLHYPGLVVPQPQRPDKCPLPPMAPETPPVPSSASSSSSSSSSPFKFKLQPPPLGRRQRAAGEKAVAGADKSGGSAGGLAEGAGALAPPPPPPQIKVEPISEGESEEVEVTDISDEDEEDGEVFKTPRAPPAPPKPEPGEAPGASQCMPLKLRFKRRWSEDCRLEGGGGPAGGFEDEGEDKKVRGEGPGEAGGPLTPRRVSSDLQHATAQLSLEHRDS
# In short: as §1
# ETV7 = target: T6, ETV7 (Homo sapiens, UniProt Q9Y603 1-341); conditions: protein: recombinant; tags: N-terminal GST; dsDNA, one strand shown
# T6 sequence: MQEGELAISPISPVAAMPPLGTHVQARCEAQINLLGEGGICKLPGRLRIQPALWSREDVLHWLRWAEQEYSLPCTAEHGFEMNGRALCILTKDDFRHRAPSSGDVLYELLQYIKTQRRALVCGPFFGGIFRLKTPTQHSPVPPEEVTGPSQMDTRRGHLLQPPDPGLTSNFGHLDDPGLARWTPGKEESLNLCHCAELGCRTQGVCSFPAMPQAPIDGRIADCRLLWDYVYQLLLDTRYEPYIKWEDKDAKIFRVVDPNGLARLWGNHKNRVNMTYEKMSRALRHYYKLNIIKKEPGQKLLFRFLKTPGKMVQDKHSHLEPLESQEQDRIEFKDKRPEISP
# In short: as §1
# SPIB = SPIB (Homo sapiens, UniProt Q01892 1-262); conditions: protein: recombinant; tags: N-terminal GST; dsDNA, one strand shown
# Sequence of SPIB (Q01892 whole entry): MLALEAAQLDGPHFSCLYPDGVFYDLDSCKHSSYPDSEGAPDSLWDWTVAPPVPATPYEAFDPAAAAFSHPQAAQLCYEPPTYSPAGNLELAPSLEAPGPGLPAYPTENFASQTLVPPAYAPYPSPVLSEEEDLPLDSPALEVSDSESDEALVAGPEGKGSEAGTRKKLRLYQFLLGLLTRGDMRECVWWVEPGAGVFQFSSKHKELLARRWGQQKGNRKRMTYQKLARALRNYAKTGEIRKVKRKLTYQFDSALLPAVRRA
# In short: as §1
sequence,measurement,setting,value
AGGGAT,binding signal,HSF1,"1.1 fold enrichment (6-mer frequency, TF over GST control)"
same,binding signal,CRX,"1.49 fold enrichment (6-mer frequency, TF over GST control)"
GCGATT,binding signal,HSF1,"1.23 fold enrichment (6-mer frequency, TF over GST control)"
same,binding signal,ELF3,"1.04 fold enrichment (6-mer frequency, TF over GST control)"
same,binding signal,CRX,"1.51 fold enrichment (6-mer frequency, TF over GST control)"
TCGAGA,binding signal,HSF1,"2.36 fold enrichment (6-mer frequency, TF over GST control)"
same,binding signal,CRX,"1.01 fold enrichment (6-mer frequency, TF over GST control)"
TACGAG,binding signal,HSF1,"1.26 fold enrichment (6-mer frequency, TF over GST control)"
same,binding signal,ELF3,"1.02 fold enrichment (6-mer frequency, TF over GST control)"
same,binding signal,CRX,"1.05 fold enrichment (6-mer frequency, TF over GST control)"
AGACTA,binding signal,HSF1,"1.06 fold enrichment (6-mer frequency, TF over GST control)"
same,binding signal,CRX,"1.02 fold enrichment (6-mer frequency, TF over GST control)"
CCAGAT,binding signal,HSF1,"1.61 fold enrichment (6-mer frequency, TF over GST control)"
same,binding signal,CRX,"1.34 fold enrichment (6-mer frequency, TF over GST control)"
AGGATT,binding signal,HSF1,"1.78 fold enrichment (6-mer frequency, TF over GST control)"
same,binding signal,CRX,"2.82 fold enrichment (6-mer frequency, TF over GST control)"
same,binding signal,ETV3L,"1.03 fold enrichment (6-mer frequency, TF over GST control)"
same,binding signal,SPDEF,"1.04 fold enrichment (6-mer frequency, TF over GST control)"
GTTGGC,binding signal,SPIC,"1.09 fold enrichment (6-mer frequency, TF over GST control)"
GGAATA,binding signal,HSF1,"1.44 fold enrichment (6-mer frequency, TF over GST control)"
same,binding signal,CRX,"1.02 fold enrichment (6-mer frequency, TF over GST control)"
same,binding signal,ERF,"1.02 fold enrichment (6-mer frequency, TF over GST control)"
CAATCG,binding signal,SPIC,"1.03 fold enrichment (6-mer frequency, TF over GST control)"
TCGTAA,binding signal,HSF1,"1.12 fold enrichment (6-mer frequency, TF over GST control)"
same,binding signal,CRX,"1.15 fold enrichment (6-mer frequency, TF over GST control)"
CAGAAA,binding signal,HSF1,"1.99 fold enrichment (6-mer frequency, TF over GST control)"
same,binding signal,CRX,"1.07 fold enrichment (6-mer frequency, TF over GST control)"
same,binding signal,ETV7,"1.02 fold enrichment (6-mer frequency, TF over GST control)"
ATGGGA,binding signal,SPIC,"1.05 fold enrichment (6-mer frequency, TF over GST control)"
ATTAGA,binding signal,HSF1,"1.45 fold enrichment (6-mer frequency, TF over GST control)"
same,binding signal,CRX,"1.95 fold enrichment (6-mer frequency, TF over GST control)"
GCATTA,binding signal,HSF1,"1.16 fold enrichment (6-mer frequency, TF over GST control)"
same,binding signal,CRX,"1.64 fold enrichment (6-mer frequency, TF over GST control)"
AGAATC,binding signal,HSF1,"1.74 fold enrichment (6-mer frequency, TF over GST control)"
same,binding signal,CRX,"1.21 fold enrichment (6-mer frequency, TF over GST control)"
TGCGAG,binding signal,SPIB,"1.03 fold enrichment (6-mer frequency, TF over GST control)"
same,binding signal,HSF1,"1.15 fold enrichment (6-mer frequency, TF over GST control)"
GAATCA,binding signal,SPIB,"1.03 fold enrichment (6-mer frequency, TF over GST control)"
same,binding signal,HSF1,"1.06 fold enrichment (6-mer frequency, TF over GST control)"
same,binding signal,CRX,"1.04 fold enrichment (6-mer frequency, TF over GST control)"
